Ratio readout change data for 28 molecules are collected here from PubChem BioAssay AID623908 (Johns Hopkins Ion Channel Center, 2012).

The structures appear in SMILES notation. Out of some 2,500 compounds screened, about 1,500 (60%) were called active.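 How the source made its calls: active means duplicate-averaged ratio beyond 3 SD from buffer wells, up or down, though filed actives are nearly all decreases; inactive means the rest.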 So high a share suggests a set chosen from earlier hits. A selection follows.

This test is described as follows: dye ratio change in CHT-lacking host cells – cell-based, parental HEK293, membrane potential dye, counter-screen for CHT activator project (AID 623908). The settings on record: parental HEK293, membrane potential dye fluorescence (FDSS); at 10 µM; measured after EC20 choline addition. (In general: A counterscreen serves to expose hits that act by an unwanted route or on another target.)
Regarding `Cc1cc(=O)oc2cc(OCCC[n+]3ccccc3)ccc12`, the ratio readout change was -59.3 (active).
The entry for `Cc1ccc2c(c1)N(CC(=O)N(Cc1ccccn1)Cc1ccco1)C(=O)C(C(C)C)O2` (stereo not drawn) is “inactive”; for `Cc1nnc(C)c2c(C)n(N)c(C)c12` it is -51.8 (active).
The figure for `Cc1nc(N=C(N)N)nc2c(C)cccc12` is -65.7 (active); for `CC(=O)c1ccccc1OCc1ccc(C(=O)c2ccccc2)cc1` it is “inactive”.
The entry for `CCOc1ccc(C2c3[nH]c4ccccc4c3CCN2Cc2cccn2-c2ncccn2)cc1` (stereo not drawn) is “inactive”; for `COC(=O)c1ccc(C(NC(=O)OCc2ccccc2)/C(C)=C/[C@@H](C)C(=O)NCc2ccc(OC)c(OC)c2)cc1` (stereo partly drawn) it is “inactive”; for `O=C(c1ccccc1F)N(Cc1ccccc1)Cc1ccccc1` it is “inactive”.
As for `COc1cc2c(cc1OC)C(Nc1ccc(S(N)(=O)=O)cc1)=NC(C)(C)C2`, the ratio readout change is -78.3 (active).
The figure for `Cc1nc2ccccc2c2oc(C(=O)NCCCN3CCC(C)CC3)cc12` is -28.4 (active).
Consider `Cc1ccc(-n2c(C)cc(/C=N\NC(=O)CC(=O)NC(C)C)c2C)cc1`, for which the ratio readout change entry is “inactive”.
On to `CN(C)c1ccnc(Nc2ccc(F)cc2)c1C#N`, for which the ratio readout change is -45.1 (active).
The figure for `Clc1ccc(C[n+]2cc(-c3ccc(Cl)cc3)n3c2CCC3)cc1` is -46 (active).
The entry for `Cc1nc2ccccc2c(=O)n1CCCn1ccnc1` is “inactive”; for `COc1cccc(C(=O)NC(=O)Nc2nc(C)cc(C(F)(F)F)n2)c1` it is -43.4 (active); for `C[C@H]1CCC(=O)N([C@H](CSc2ccccc2)Cc2ccccc2)CC1` it is “inactive”.
The figure for `CN1CCc2c(sc3c2c(NCc2ccco2)nc2nnnn23)C1` is -34.6 (active); for `Cc1cccn2c(=O)c3cc(C#N)c(=O)n(CCCN4CCOCC4)c3nc12` it is -48.2 (active); for `O=Cc1ccc(OCc2cn3ccccc3n2)cc1` it is -38.8 (active).
As to `COc1ccc(Nc2nnc(C)c3ccccc23)cc1`, the ratio readout change was -50.6 (active).
The entry for `CCN1C(=NCCc2cccnc2)N[C@@H](c2ccccc2)[C@H](C(=O)OC)[C@H]1C` is “inactive”.
Turning to `Nc1ccccc1SCc1cc([N+](=O)[O-])cc2c1OCOC2`, the ratio readout change result was “inactive”.
As to `Cc1ccc(C(=O)c2ccc(N3CCN(C)CC3)c([N+](=O)[O-])c2)cc1`, the ratio readout change entry is “inactive”.
For the molecule `Cn1c(=O)n(C)c2cc(C(=O)Nc3ccc4c(c3)OCO4)ccc21`, the ratio readout change is -33.9 (active).
In the case of `CCCCCCCCCCOC(=O)Cn1c(COc2cccc(OC)c2)[n+](C)c2ccccc21`, the ratio readout change was -43.3 (active).
The figure for `Cc1cc(NC(=O)c2cnn3cccnc23)n(-c2ccccc2)n1` is -40.8 (active); for `CC1=CC(C)(C)N(C(=O)CSc2nnc(-c3ccccc3)o2)c2ccc(C)cc21` it is “inactive”; for `Cc1cc2c(cc1C)[n+](C)cn2CC(O)COCC1CC=CCC1` (stereo not drawn) it is -37.2 (active).
